The values that follow come from the OligoGym collection.
Note: reference of the scale not given here.

One assay concerns the target ARIH1. Nature of the assay: pooled miR-30 sensor sort-seq; sequence = guide strand. To be noted: shRNA.
Sequence TACTTTCTGCTTTATATCCTGC showed a sensor-assay potency score (higher = more potent) of 0.014.
With TTTAACAGTCGATTGCACTCTA, the sensor-assay potency score (higher = more potent) amounted to 0.745.
For TATCCTGCAGAGAATCTTGGGA, the sensor-assay potency score (higher = more potent) is 0.446.
On the same count and under the same terms, to TAGCGGTTACAGTTGTACCAGG belongs -0.854; to TTGTCTTGTACTTTCTGCTTTA, -0.218.
Sequence TTACAGTAGAACAGGTACCTCT came in with a sensor-assay potency score (higher = more potent) of -0.0917.
On to TTAACAGTCGATTGCACTCTAC, for which the sensor-assay potency score (higher = more potent) was -0.996.
Take TTTAATTGCATGAGCACTCTAG: the sensor-assay potency score (higher = more potent) was -0.104.

For the next assay, the target named is ARL3. The assay is described as above. The note with it: shRNA.
Regarding TTGACATTTTTGCAGACCCAGT, the sensor-assay potency score (higher = more potent) is -1.64.
Regarding TAAGAATATCGGTATTTTCAAA, the sensor-assay potency score (higher = more potent) is -1.26.
The sequence TTTTGATGTTGAAACCCTGTGT showed a sensor-assay potency score (higher = more potent) of 0.456.
On the same count and under the same terms, to TTCAGAAGAGTGGTCTTGCCAG belongs -0.492.
The same measure, in the same setting: to TTTTCTGTCTGCACTGTCGATT belongs -0.243; to TAATTCTTCCAGTATGGTCTGA, 0.485.
Consider TTTGATGTTGAAACCCTGTGTA, for which the sensor-assay potency score (higher = more potent) came out at 0.537.
On to AATCTTTTTCTGTCTGCACTGT, for which the sensor-assay potency score (higher = more potent) is -0.19.
Sequence ATACATTCAGTTTAAAACCTTG registered a sensor-assay potency score (higher = more potent) of -0.514.
TGATTGTACACTTTTGATGTTG had a sensor-assay potency score (higher = more potent) of -0.736.
TTCAGATGCAAGCTGCTTCAGA registered a sensor-assay potency score (higher = more potent) of -0.224.
The same measure, in the same setting: the figure for TTTTCAAAATAATTCTTCCAGT is -0.927; for TTTTTCTGTCTGCACTGTCGAT it is -0.887.
Still for that read-out and setting: the figure for TACATATATAAGAATATCGGTA is -0.522; for AACCTTGTGATTGTACACTTTT it is -0.441.
With AATTCTTCCAGTATGGTCTGAT, the sensor-assay potency score (higher = more potent) amounted to 0.17.
Consider TTGATGTTGAAACCCTGTGTAG, for which the sensor-assay potency score (higher = more potent) was -0.924.
In turn, TCTGGTGCACTTTTCAACTTGC gave a sensor-assay potency score (higher = more potent) of 0.321.
The same measure, in the same setting: to TTCAGTTTAAAACCTTGTGATT belongs -1.5.
In turn, TTAGTTTTTCTTCCTCCAGTAA came in with a sensor-assay potency score (higher = more potent) of -0.387.
Still for that read-out and setting: to TTGTACACTTTTGATGTTGAAA belongs -1.03; to TTGTGATTGTACACTTTTGATG, -1.36.
Consider TTACATATATAAGAATATCGGT, for which the sensor-assay potency score (higher = more potent) was -0.321.
